Screening data: PubChem BioAssay, The Scripps Research Institute Molecular Screening Center
A selection: hits, their analogues and other compounds. The true share with any hit is near 1.1%.
HTR5A ag ctr = activates human HTR5A in OPRM1-OPRD1 agonist counter-screen; HTR5A agonist assay, luminescence, cell-based; P47898; AID 504692; actives 0.61% (n = 340,000); activation, % at 9.3 µM; in the data active means activation mostly above about 9.5%, no sharp cut-off; inactive means mostly below about 7.6%;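 further: 0% = cells with vehicle only and 100% = reference agonist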
Target sequence (P47898 whole entry, looked up): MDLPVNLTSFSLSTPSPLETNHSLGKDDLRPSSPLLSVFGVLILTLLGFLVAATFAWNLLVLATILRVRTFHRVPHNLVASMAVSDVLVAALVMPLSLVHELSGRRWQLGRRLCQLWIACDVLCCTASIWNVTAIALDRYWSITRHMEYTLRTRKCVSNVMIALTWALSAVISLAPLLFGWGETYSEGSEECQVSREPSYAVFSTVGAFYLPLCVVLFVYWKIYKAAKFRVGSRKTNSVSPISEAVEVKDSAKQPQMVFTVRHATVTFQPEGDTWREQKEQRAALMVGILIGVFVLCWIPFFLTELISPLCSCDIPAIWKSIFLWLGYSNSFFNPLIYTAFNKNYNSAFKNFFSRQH
MOR-DOR inv ag = inverse agonists of human mu-delta opioid receptor heterodimerization | P35372+P41143 | cell-based MOR-DOR heterodimer luminescence, inverse agonism | inhibition, % at 9.3 µM | actives 0.21% (n = 340,000) | AID 504357; in the data active means inhibition above about 22%, passing the limit was not always enough;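 further: 0% = cells with DMSO and 100% = wells without cells with DMSO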
MOR-DOR ag = OPRM1-OPRD1 heterodimerization agonism | cells, luminescence | activation, % at 9.3 µM | actives 0.3% (n = 340,000) | AID 504326; in the data active means activation above about 18%;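 further: 0% = vehicle-treated cells and 100% = reference agonist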
HTR5A inv ctr = HTR5A inverse agonism, opioid heterodimer counter-screen | HTR5A cell line, luminescence | actives 0.083% (n = 340,000) | P47898 | inhibition, % at 9.3 µM; in the data active means inhibition mostly above about 23%, no sharp cut-off; inactive means mostly below about 18%;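 further: 0% = cells with DMSO and 100% = no-cell wells with DMSO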
An asterisk follows results filed as active.

SMILES	HTR5A ag ctr	MOR-DOR inv ag	MOR-DOR ag	HTR5A inv ctr
O=c1c2ccccc2nc(/C=C/c2ccccc2)n1CCCO	9.9*	15	-3	-35
O=C(CSc1ccsc1[N+](=O)[O-])Nc1cc(F)ccc1F	-3	8	-2	6
Cc1ccc(C(=O)CCC(=O)OCC(=O)NNC(=O)c2ccccc2Cl)cc1	8	7	-2	-10
CCCC1(C(=O)O)NC(c2ccccc2O)C2C(=O)N(c3cccc(Cl)c3)C(=O)C21 (stereo unspecified)	14*	16	-3	-42
CCCCCCCCCCCCCCCC[N+](C)(C)Cc1ccc(F)cc1	11*	-17	3	-42
COc1ccc(N(C(=O)CCl)C(C(=O)NCCc2ccccc2)c2cccs2)cc1Cl (stereo unspecified)	54*	-394	66*	-145
COc1ccc(C2/C(=C(\O)c3ccc4c(c3)OCCO4)C(=O)C(=O)N2CCCn2ccnc2)cc1 (stereo unspecified)	11*	17	-3	-2
N#Cc1c(-c2ccccc2)cc(-c2ccccc2)nc1SCc1nnc(-c2ccccc2)o1	13*	-6	1	3
CCOc1ccc(C(=O)Nc2cccc([N+](=O)[O-])c2)cc1Br	9.2*	-19	4	-22
CCOC(=O)C1C(c2cccc(F)c2)NC(=S)NC1(O)C(F)(F)F (stereo unspecified)	3	14	-3	-9
CC(C)(C)c1ccc(C(=O)c2c[nH]c(C(=O)NCCc3ccccn3)c2)cc1	9.4*	8	-2	-26
CCCNC(=O)CN1C(=O)c2ccccc2Sc2ncccc21	2	13	-3	-9
CC1(c2ccc(Cl)cc2)NC(=O)N(CN2CCOCC2)C1=O (stereo unspecified)	3	2	0	6
Cc1cccc(-n2c(=O)c3ccccc3n3c(=S)[nH]nc23)c1C	1	-4	1	-4
CC(C)(C)OC(=O)C[C@@H]1C/C=C\C[C@@H](CC(=O)N(CCO)Cc2ccccc2)C(=O)NC[C@H](c2ccccc2)OC1=O	12*	4	-1	24
Cc1cc(C)n(C(=O)/C(C#N)=N/Nc2cc(Cl)cc(Cl)c2)n1	10*	-30	6	9
CC(=O)Nc1sc(N/N=C/c2ccccc2)nc1-c1ccc(C)cc1	13*	-3	1	4
CCCc1nnc(SCC(=O)N2CCOCC2)n1Cc1ccco1	9.6*	-17	3	0
COc1cccc(C(=O)COc2ccc3c(C)cc(=O)oc3c2)c1	-4	-5	1	15
Cc1nc2c(nc1C)C(=O)c1ccccc1C2=O	1	9	-2	-2
COc1cc(C2c3cc4c(cc3OC(NCCc3ccccc3)C2C)OCO4)cc(OC)c1OC (stereo unspecified)	11*	-1	0	-45
Cc1ccccc1NC1=C/C(=N\S(=O)(=O)c2ccc(C(=O)O)cc2)c2ccccc2C1=O	-2	-63	11	5
Cc1ccc(NC(=O)CN2CCN(c3ccccn3)CC2)cc1S(=O)(=O)N(C)C	9.4*	-17	3	-26
COC(=O)c1ccc2c(c1)N(Cc1ccccc1F)C(=O)c1ccccc1S2=O (stereo unspecified)	2	3	-1	-4
CCOC(=O)C1=C(C)N(CC(C)C)C(=O)C1	0	2	0	1
SMILES	HTR5A ag ctr	MOR-DOR inv ag	MOR-DOR ag	HTR5A inv ctr
CN(CC(=O)NC1CCCCC1)S(=O)(=O)c1ccc2c(c1)c(=O)n(C)c(=O)n2C	-4	11	-2	4
CCOC(=O)c1sc(N2C(=O)C(O)=C(C(=O)c3ccco3)C2c2ccc([N+](=O)[O-])cc2)nc1C (stereo unspecified)	1	16	-3	-3
O=C(NCC1(c2ccccc2)CCCC1)c1ccccc1	2	4	-1	21
C[C@@H](NC(=O)c1ncn(Cc2ccccc2)c1C(=O)N[C@H](C)c1ccccc1)c1ccccc1	0	-6	1	11
C/C=C(\C)CN1CCC(n2nccc2NC(=O)CCCc2ccccc2)CC1	12*	5	-1	9
CC(C)CN(Cc1cc(=O)oc2cc(-c3ccccc3)c(O)cc12)CC(C)C	17*	-105	20*	10
Cc1ccc(-c2nc3cnccn3c2Nc2ccc3c(c2)OCO3)cc1	3	-1	0	0
COc1ccccc1NC(=O)Cc1noc(CSc2n[nH]c(N)n2)n1	0	3	-1	9
Cc1c([N+](=O)[O-])cc(C(=O)Nc2ccc3ncccc3c2)cc1[N+](=O)[O-]	9.5*	-40	8	-36
COc1ccc(C2CC(c3ccccc3)Nc3nc(NS(C)(=O)=O)nn32)cc1 (stereo unspecified)	3	16	-3	-10
